Experimental data reported in PubChem BioAssay (Tox21).
Results filed as inconclusive are left out. Active and inactive are the calls of the source. Unless noted, calls come from the whole dose curve; as a rule, active = well fitted curve in the direction sought with a large enough effect in the repeat runs; inconclusive = weak or mixed curves; inactive = no such curve, though single readings can be large; an effect the other way counts as inactive or inconclusive.

Experiments:
[1] = qHTS assay to identify small molecule that activate the aryl hydrocarbon receptor (AhR) signaling pathway - cell viability counter screen (AID 743086); note: nearly all actives have a fitted effect of over 45% in size; note: potency is the fitted concentration of half-maximal effect
In short: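 Cytotoxicity counter screen: CellTiter-Fluor signal (30 min, 37 C) in 4000 HepG2 cells/well carrying the DRE-luciferase reporter, following 24 h compound exposure at 37 C.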

[2] = target: Peroxisome proliferator-activated receptor gamma (Homo sapiens) (UniProt P37231); assay: qHTS assay to identify small molecule agonists of the peroxisome proliferator-activated receptor gamma (PPARg) signaling pathway (AID 743094; active = well fitted activation curve with a large enough effect in the signal ratio in the repeat runs, not every such curve was filed as active; the % refers to the signal ratio)
In short: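 GeneBLAzer PPARg UAS-bla HEK293H cells were plated, rested 5 h, then exposed to compounds for 17 h at 37C. Beta-lactamase activity was read by LiveBLAzer B/G FRET substrate fluorescence after 1 h at room temperature.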

[3] = target: Peroxisome proliferator-activated receptor gamma (Homo sapiens) (UniProt P37231); assay: qHTS assay to identify small molecule antagonists of the peroxisome proliferator-activated receptor gamma (PPARg) signaling pathway (AID 743191; calls by dose curve; note: series mostly up to about 63 µM; nearly all actives have a fitted effect of over 30% in size)
In short: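 Beta-lactamase reporter under UAS control in HEK293H PPARg-bla cells; compound treatment 17 h at 37C. Read-out: fluorescence intensity after 1 h room-temperature incubation with LiveBLAzer B/G FRET substrate.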

[4] = qHTS assay to identify small molecule antagonists of the peroxisome proliferator-activated receptor gamma (PPARg) signaling pathway - cell viability counter screen (AID 743194); note: nearly all actives have a fitted effect of over 55% in size; note: potency is the fitted concentration of half-maximal effect
In short: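 Viability was measured as CellTiter-Glo luminescence in GeneBLAzer PPARg UAS-bla HEK293H cells. These cells had been exposed 17 h at 37 C to compounds together with rosiglitazone at 50 nM final, with the beta-lactamase readout taken in the same wells.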

[5] = qHTS assay for small molecule agonists of the antioxidant response element (ARE) signaling pathway (AID 743202; active = well fitted activation curve with a large enough effect in the signal ratio in the repeat runs, not every such curve was filed as active; the % refers to the signal ratio)
In short: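 An ARE-responsive beta-lactamase gene stably integrated in HepG2 cells serves as reporter. After 5 h plating and 16 h compound incubation at 37 C, fluorescence of the B/G FRET substrate was measured.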

[6] = qHTS assay for small molecule activators of the heat shock response signaling pathway - cell viability counter screen (AID 743209); note: nearly all actives have a fitted effect of over 50% in size
In short: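 HSE-bla HeLa cells plated overnight, then exposed to Tox21 compounds (23 nL in DMSO) for 5 h at 37 C. After the bla reporter read, CellTiter-Glo was added in the same wells and luminescence read after 30 min at room temperature.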

[7] = qHTS assay to identify small molecule agonists of the peroxisome proliferator-activated receptor delta (PPARd) signaling pathway - cell viability counter screen (AID 743211); note: nearly all actives have a fitted effect of over 55% in size; note: potency is the fitted concentration of half-maximal effect
In short: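 Tox21 library compounds, delivered in DMSO, were incubated 17 h with PPARd-bla HEK293H cells; cytotoxicity was taken from CellTiter-Glo luminescence read 30 min after reagent addition.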

[8] = target: Peroxisome proliferator-activated receptor delta (Homo sapiens) (UniProt Q03181); assay: qHTS assay to identify small molecule agonists of the peroxisome proliferator-activated receptor delta (PPARd) signaling pathway (AID 743212; calls by dose curve)
In short: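 HEK293H UAS-bla reporter cells, human PPARd system; compounds delivered in DMSO after 5 h plating, then at 37 C. Beta-lactamase FRET read, 2 h RT substrate step.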

[9] = target: Bile acid receptor (Homo sapiens) (UniProt Q96RI1); assay: qHTS assay to identify small molecule antagonists of the farnesoid-X-receptor (FXR) signaling pathway (AID 743217; active = well fitted inhibition curve with a large enough effect in the signal ratio in the repeat runs, not every such curve was filed as active; the % refers to the signal ratio)
In short: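 FXR-UAS-bla HEK 293T cells (beta-lactamase reporter) given compound plus chenodeoxycholic acid (50 uM final), 16 h at 37C. LiveBLAzer B/G FRET substrate added for 2 h at room temperature; fluorescence read.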

[10] = target: Bile acid receptor (Homo sapiens) (UniProt Q96RI1); assay: qHTS assay to identify small molecule agonists of the farnesoid-X-receptor (FXR) signaling pathway (AID 743220; active = well fitted activation curve with a large enough effect in the signal ratio in the repeat runs, not every such curve was filed as active; the % refers to the signal ratio)
In short: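 Beta-lactamase reporter under UAS control in GeneBLAzer FXR HEK 293T cells (5000/well) measured with LiveBLAzer FRET substrate after 2 h at room temperature. Compound exposure lasted 16 h at 37C.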

[11] = target: Vitamin D3 receptor (Homo sapiens) (UniProt P11473); assay: qHTS assay to identify small molecule agonists of the vitamin D receptor (VDR) signaling pathway (AID 743222; calls by dose curve)
In short: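 VDR-bla cells plated 4 h at 37 C, then exposed to compounds for 16 h at 37 C. Beta-lactamase reporter activity measured by fluorescence after 2 h room-temperature loading with LiveBLAzer B/G FRET substrate.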

[12] = target: Vitamin D3 receptor (Homo sapiens) (UniProt P11473); assay: qHTS assay to identify small molecule antagonists of the vitamin D receptor (VDR) signaling pathway (AID 743223; active = well fitted inhibition curve with a large enough effect in the signal ratio in the repeat runs, not every such curve was filed as active; the % refers to the signal ratio)
In short: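 Quantitative HTS in VDR-bla reporter cells stimulated with 1alpha,25-dihydroxyvitamin D3, 3 nM final. Compound exposure 16 h, 37C, 5% CO2. Read-out: beta-lactamase FRET substrate fluorescence, 2 h RT.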

[13] = qHTS assay to identify small molecule agonists of the vitamin D receptor (VDR) signaling pathway - cell viability counter screen (AID 743224); note: series mostly up to about 63 µM; nearly all actives have a fitted effect of over 50% in size
In short: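 VDR-bla cells, 4 h after plating, exposed to compounds for 16 h at 37C; viability then read in the same wells as CellTiter-Glo luminescence after 30 min at room temperature, following the bla FRET read.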

[14] = qHTS assay for small molecule agonists of the antioxidant response element (ARE) signaling pathway - cell viability counter screen (AID 743203; calls by dose curve; note: nearly all actives have a fitted effect of over 55% in size; note: potency is the fitted concentration of half-maximal effect)
In short: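 ARE-bla HepG2 cells were plated, rested 5 h at 37C/5% CO2, then exposed to compounds in DMSO for 16 h. Viability was read as CellTiter-Glo luminescence after 30 min at room temperature, in the same wells as the ARE screen.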

[15] = qHTS assay to identify small molecule antagonists of the peroxisome proliferator-activated receptor delta (PPARd) signaling pathway - cell viability counter screen (AID 743213); note: nearly all actives have a fitted effect of over 50% in size; note: potency is the fitted concentration of half-maximal effect
In short: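 HEK293H PPARd UAS-bla cells, 5 h pre-incubation, compound + L165041 300 nM final, 17 h 37 C; B/G FRET substrate 2 h RT; then CellTiter-Glo 30 min RT, luminescence.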

[16] = target: Peroxisome proliferator-activated receptor delta (Homo sapiens) (UniProt Q03181); assay: qHTS assay to identify small molecule antagonists of the peroxisome proliferator-activated receptor delta (PPARd) signaling pathway (AID 743215; active = well fitted inhibition curve with a large enough effect in the signal ratio in the repeat runs, not every such curve was filed as active; the % refers to the signal ratio;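 note: cells stimulated with agonist L165041 at 300 nM final during compound exposure; series mostly up to about 62 µM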)
In short: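 PPARd-bla HEK293H cells (UAS-bla reporter) preincubated 5 h, then given compound plus 300 nM final L165041 agonist for 17 h at 37 C. Beta-lactamase activity read by LiveBLAzer B/G FRET substrate fluorescence after 2 h at room temperature.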

[17] = qHTS assay to identify small molecule agonists of the farnesoid-X-receptor (FXR) signaling pathway - cell viability counter screen (AID 743218); note: nearly all actives have a fitted effect of over 45% in size; note: potency is the fitted concentration of half-maximal effect
In short: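 FXR-UAS-bla HEK 293T cells exposed to compounds for 16 h at 37C. Cytotoxicity read in the same wells by CellTiter-Glo luminescence after 30 min at room temperature, following the beta-lactamase FRET read.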

[18] = qHTS assay to identify small molecule antagonists of the farnesoid-X-receptor (FXR) signaling pathway - cell viability counter screen (AID 743221; active = well fitted cell-killing curve with a large enough effect in the repeat runs, not every such curve was filed as active; note: nearly all actives have a fitted effect of over 50% in size; note: potency is the fitted concentration of half-maximal effect)
In short: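 Cytotoxicity is taken from ATP luminescence (CellTiter-Glo, 30 min, room temperature) in FXR-bla HEK 293T cells previously incubated 16 h at 37 C with compound and chenodeoxycholic acid at 50 uM final.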

[19] = qHTS assay for small molecule activators of the heat shock response signaling pathway (AID 743210; active = well fitted activation curve with a large enough effect in the signal ratio in the repeat runs, with a control signal flat, not every such curve was filed as active; the % refers to the signal ratio;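 note: HeLa cells with beta-lactamase reporter driven by heat shock elements; series mostly up to about 63 µM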)
In short: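 In HSE-bla HeLa cells, 5 h compound incubation (37 C) precedes addition of LiveBLAzer B/G substrate; after 2.5 h at room temperature, fluorescence intensity indicates reporter induction.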

Measured: Potency

Sequence of Vitamin D3 receptor (Homo sapiens) (P11473 whole entry, looked up): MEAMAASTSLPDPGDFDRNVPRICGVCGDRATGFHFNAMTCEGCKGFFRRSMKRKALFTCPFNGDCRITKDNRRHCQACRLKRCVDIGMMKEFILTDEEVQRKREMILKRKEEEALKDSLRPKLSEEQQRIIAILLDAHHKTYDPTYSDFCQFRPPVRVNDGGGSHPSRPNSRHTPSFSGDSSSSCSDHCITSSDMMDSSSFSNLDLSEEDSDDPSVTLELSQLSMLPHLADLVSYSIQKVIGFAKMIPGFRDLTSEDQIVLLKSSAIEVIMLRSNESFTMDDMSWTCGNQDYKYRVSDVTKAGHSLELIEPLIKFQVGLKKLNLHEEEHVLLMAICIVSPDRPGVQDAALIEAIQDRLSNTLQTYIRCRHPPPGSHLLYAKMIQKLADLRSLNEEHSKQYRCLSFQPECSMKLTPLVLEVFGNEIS
Sequence of Bile acid receptor (Homo sapiens) (Q96RI1 whole entry, looked up): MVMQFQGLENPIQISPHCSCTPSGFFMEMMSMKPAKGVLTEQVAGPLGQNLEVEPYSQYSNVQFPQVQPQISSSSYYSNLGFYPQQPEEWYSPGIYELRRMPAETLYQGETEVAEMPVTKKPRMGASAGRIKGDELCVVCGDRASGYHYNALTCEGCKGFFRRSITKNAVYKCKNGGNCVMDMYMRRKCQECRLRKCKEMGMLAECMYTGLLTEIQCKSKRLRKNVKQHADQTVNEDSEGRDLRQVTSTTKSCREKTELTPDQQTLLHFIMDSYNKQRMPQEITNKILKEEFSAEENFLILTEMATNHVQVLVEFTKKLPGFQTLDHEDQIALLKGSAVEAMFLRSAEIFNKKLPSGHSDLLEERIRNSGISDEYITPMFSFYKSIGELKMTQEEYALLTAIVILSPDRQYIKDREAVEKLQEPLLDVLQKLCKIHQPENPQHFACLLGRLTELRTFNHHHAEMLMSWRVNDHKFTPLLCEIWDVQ
Sequence of Peroxisome proliferator-activated receptor gamma (Homo sapiens) (P37231 whole entry, looked up): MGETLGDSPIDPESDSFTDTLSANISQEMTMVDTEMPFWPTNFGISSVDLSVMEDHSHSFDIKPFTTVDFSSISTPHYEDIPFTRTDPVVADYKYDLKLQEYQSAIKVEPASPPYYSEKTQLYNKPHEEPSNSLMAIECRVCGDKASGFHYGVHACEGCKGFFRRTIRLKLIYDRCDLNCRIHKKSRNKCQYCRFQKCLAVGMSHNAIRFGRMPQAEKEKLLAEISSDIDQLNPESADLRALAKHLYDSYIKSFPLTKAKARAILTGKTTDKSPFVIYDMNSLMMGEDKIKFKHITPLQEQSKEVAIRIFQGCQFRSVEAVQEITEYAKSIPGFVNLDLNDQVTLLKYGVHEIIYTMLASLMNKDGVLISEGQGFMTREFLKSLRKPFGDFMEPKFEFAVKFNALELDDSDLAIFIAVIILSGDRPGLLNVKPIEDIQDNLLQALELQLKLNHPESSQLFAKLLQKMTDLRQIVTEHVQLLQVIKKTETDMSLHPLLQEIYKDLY
Sequence of Peroxisome proliferator-activated receptor delta (Homo sapiens) (Q03181 whole entry, looked up): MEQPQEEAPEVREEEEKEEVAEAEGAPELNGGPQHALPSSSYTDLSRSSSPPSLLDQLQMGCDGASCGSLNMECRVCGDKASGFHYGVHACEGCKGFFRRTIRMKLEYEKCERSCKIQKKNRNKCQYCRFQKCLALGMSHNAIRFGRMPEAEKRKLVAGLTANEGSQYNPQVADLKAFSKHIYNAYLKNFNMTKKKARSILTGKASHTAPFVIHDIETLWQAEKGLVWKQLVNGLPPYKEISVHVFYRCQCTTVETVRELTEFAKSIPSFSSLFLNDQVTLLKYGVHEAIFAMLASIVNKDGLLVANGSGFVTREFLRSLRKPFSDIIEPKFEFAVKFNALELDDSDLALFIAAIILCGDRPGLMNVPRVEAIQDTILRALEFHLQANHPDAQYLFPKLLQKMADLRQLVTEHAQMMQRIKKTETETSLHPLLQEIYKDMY

CC1(c2ccccc2)OC(C(=O)O)=CC1=O (stereo not given)
inactive: [1] | [2] | [3] | [4] | [5] | [6] | [7] | [8] | [9] | [10] | [11] | [12] | [13]

CC(C)Cc1ccc(C(C)C(=O)OCc2ccccn2)cc1 (stereo not given)
inactive: [3] | [4] | [5] | [14] | [6] | [7] | [8] | [15] | [16] | [9] | [17] | [18] | [11] | [12] | [13]

Nc1ccc([N+](=O)[O-])c(C(F)(F)F)c1
inactive: [3] | [4] | [5] | [19] | [7] | [8] | [15] | [17] | [10] | [18] | [12] | [13]

CN(C)CCN(Cc1ccsc1)c1ccccn1
inactive: [4] | [5] | [14] | [6] | [7] | [17] | [18] | [11] | [13]

CN(C)CCOC(c1ccccc1)c1ccc(Br)cc1 (stereo not given)
inactive: [14] | [6] | [19] | [8] | [9] | [11] | [12]

CC(C)(O)c1ccc(CNC(=O)c2cccnc2Oc2ccc(F)cc2)cc1
inactive: [1] | [4] | [14] | [6] | [8] | [15] | [16] | [17] | [18] | [13]

O[C@@H](COc1cccc2ncccc12)CN1CCN(C2c3ccccc3[C@@H]3[C@H](c4ccccc42)C3(F)F)CC1 (stereo not given in full)
inactive: [6] | [8]
active: [4] 13.3 µM | [14] 15 µM | [7] 9.44 µM | [15] 23.7 µM | [17] 15 µM | [18] 21.1 µM

CCc1cc(C2=C(C(=O)O)N(c3ccccc3C(F)(F)F)S(=O)(=O)c3ccccc32)cc2c1OCO2
inactive: [4] | [6] | [19] | [7] | [16] | [18] | [13]
active: [1] 21.4 µM

Cc1ccc(C(C)OC(=O)C2(C)CCC(C(=O)O)C2(C)C)cc1 (stereo not given)
inactive: [4] | [5] | [14] | [6] | [19] | [8] | [17] | [18] | [11] | [13]

NS(=O)(=O)c1ccc(N2CCCCS2(=O)=O)cc1
inactive: [4] | [5] | [14] | [19] | [7] | [15] | [9] | [17] | [10] | [18] | [11] | [12] | [13]
